The values that follow come from PubChem BioAssay AID493056 (National Center for Advancing Translational Sciences (NCATS), 2011).

The campaign covered roughly 360,000 compounds. About 2,400 (0.67%) were called active. The sample holds actives, similar compounds and a random draw of the others, so the mix is not that of the screen. Cut-off read from the data, not from the text of the source: active = enhancement above about 30%; inactive = the rest.

The target in this experiment is Thyrotropin-releasing hormone receptor (Homo sapiens) (UniProt P34981). The experiment is described as follows: qHTS for Small Molecule Agonists and Allosteric Enhancers of Human TRH Receptor: Primary Screen for Enhancers. Note: 0% is about no effect. The note with it: TRHR cells, fluo-8 calcium fluorescence, EC20 TRH enhancement; at 2 µM; stronger effect = higher value. Summed up: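 Enhancer read-out: after compound pinning and an initial kinetic agonist-mode read, an EC20 of TRH (10 nM final) was injected and fluo-8 calcium signal (Ex 480/Em 530) followed at 1 s/cycle for 100 cycles in TRHR-expressing cells.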
Thyrotropin-releasing hormone receptor (Homo sapiens), sequence (P34981 whole entry, looked up): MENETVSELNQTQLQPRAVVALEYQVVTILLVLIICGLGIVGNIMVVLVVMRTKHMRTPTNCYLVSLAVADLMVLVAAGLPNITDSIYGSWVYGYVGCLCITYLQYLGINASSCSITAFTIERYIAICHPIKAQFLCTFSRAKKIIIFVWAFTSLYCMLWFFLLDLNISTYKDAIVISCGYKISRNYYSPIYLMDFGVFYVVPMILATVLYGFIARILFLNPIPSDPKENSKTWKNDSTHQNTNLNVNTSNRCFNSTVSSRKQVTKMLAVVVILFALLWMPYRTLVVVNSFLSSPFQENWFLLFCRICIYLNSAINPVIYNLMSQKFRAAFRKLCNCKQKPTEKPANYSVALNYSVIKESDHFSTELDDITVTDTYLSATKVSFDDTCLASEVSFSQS
Regarding `COc1cccc(CC2(CO)CCN(Cc3cnc(-c4cccc(C)c4)nc3)CC2)c1`, the enhancement is 1.96% (inactive).
To `CCOC(=O)C1CCN(C(=O)Nc2cccc(OC)c2)CC1` belongs -1.73% (inactive).
As for `O=C(NCc1ccccc1)C1CCCN(S(=O)(=O)c2cccs2)C1` (configuration not stated), the enhancement was 4.34% (inactive).
Take `Cn1cccc1C1(C(F)(F)F)NCCNC1=O` (configuration not stated): the enhancement is 50.7% (active).
As to `Cc1cc2c(s1)c1cnn(Cc3c(F)cccc3Cl)c(=O)c1n2C`, the enhancement was 10.5% (inactive).
Next, `O=S(=O)(c1ccccc1)c1nc(-c2ccc(Cl)cc2Cl)oc1N1CCCCC1`: 2.85% (inactive); `Cc1cc(C(=O)CCl)c(C)n1CC1COc2ccccc2O1` (configuration not stated): 45.8% (active).
Next, `O=C(NCc1nnc(C(=O)Nc2ccc(C(F)(F)F)cc2Cl)o1)c1ccccc1`: 0.059% (inactive); `O=C(CSc1cn(CC(=O)N2CCOCC2)c2ccccc12)Nc1ccccc1`: -5.59% (inactive).
As to `N#Cc1ncc(C(F)(F)F)cc1Oc1cccnc1`, the enhancement is -3.06% (inactive).
Regarding `O=C(CCl)NNc1nc(-c2ccccc2)c2cc(Cl)ccc2n1`, the enhancement was 32.4% (active).
Next, `CCOC(=O)c1nn(-c2cccc(C)c2)cc1C(=O)c1ccccc1`: 11% (inactive).
Consider `Cc1ccc(C(=O)Cn2cccn2)cc1`, for which the enhancement was -2.28% (inactive).
On to `CC1=NCCN1S(=O)(=O)c1cccc([N+](=O)[O-])c1`, for which the enhancement is 18.4% (inactive).
Next, `CCOc1cccc2cc(-c3cn4c(n3)sc3cc(C)ccc34)c(=O)oc12`: -0.977% (inactive); `Cc1nn(-c2nc(-c3ccccc3)cc(C(F)(F)F)n2)c(C)c1Cl`: -7.42% (inactive); `Cc1oc(-c2ccccc2F)nc1CN1CCC(C(=O)NCCc2ccc(Cl)cc2)CC1`: 31.8% (active).
With `CN1CCN(c2oc(-c3ccc(COc4ccc(Cl)cc4)o3)nc2C#N)CC1`, the enhancement was 0.896% (inactive).
To `CN(C)S(=O)(=O)c1cccc(NC(=O)COc2ccc3ccccc3c2)c1` belongs -1.36% (inactive).
Next, `COc1ccc(Cl)cc1NC(=O)CCn1c(=O)c2cccn2c2ccccc21`: 1.46% (inactive); `O=C(COC(=O)CSc1nnc(-c2ccc(Cl)cc2)o1)Nc1cc(Cl)cc(Cl)c1`: -8.1% (inactive); `CCn1c(SCC(=O)Nc2nccs2)nnc1-c1ccncc1`: 1.36% (inactive).
To `COc1c(Cl)cc(C(=O)N(Cc2ccccc2F)C2CCS(=O)(=O)C2)cc1Cl` (configuration not stated) belongs 34% (active); to `O=S(=O)(c1ccc2c(c1)OCCCO2)N1CCN(S(=O)(=O)c2c(F)cccc2F)CC1`, 2.65% (inactive).
For the compound `CCOCCCNC(=O)c1c(NC(=O)Cc2coc3ccc(C)cc23)sc2c1CCC2`, the enhancement is -1.11% (inactive).
To `COc1ccc(C2COC(=O)C2=N)c(NC(=O)c2ccccc2)c1` (configuration not stated) belongs -7.29% (inactive); to `CCOc1ccc(CNC(=O)c2cc(-c3ccc(Cl)s3)nc3ccccc23)cc1`, 9.74% (inactive); to `O=C(Nc1n[nH]c(C(F)(F)F)n1)c1cccs1`, -3.09% (inactive).
For the compound `CCOc1ccc(C(C)=O)cc1COC(=O)c1cnc(Cl)c(Cl)c1`, the enhancement is 22.5% (inactive).
Next, `CCc1ccc(S(=O)(=O)N/N=C\c2ccc([N+](=O)[O-])o2)cc1`: 49.5% (active).
Next, `COc1cccc(-n2ccn(CC(=O)NCc3ccc(C)cc3)c(=O)c2=O)c1`: 6.62% (inactive); `COC(=O)c1ccccc1NC(=O)c1ccc2c(=O)n3c(nc2c1)CCCCC3`: 1.88% (inactive).
In the case of `COc1cc(C2C3=C(CCCC3=O)OC3=C2C(=O)CCC3)ccc1OCC(=O)Nc1ccccc1`, the enhancement is 78.2% (active).
To `CCc1ccc(Sc2cc(C(=O)NCCCOC(C)C)c3ccccc3n2)cc1` belongs -9.07% (inactive).
As to `CCOC(=O)c1ccc(NC(=O)c2ncn(-c3ccccc3)n2)cc1`, the enhancement is -1.95% (inactive).
On to `Cc1nc2sc(C)c(C)n2c(=O)c1S(=O)(=O)NCCc1ccc(Cl)cc1`, for which the enhancement was 2.98% (inactive).
Regarding `CCCNC(=O)c1ccc(N2CCC3(CC2)CC(c2ccc(Cl)cc2)=NO3)c([N+](=O)[O-])c1`, the enhancement was 0.894% (inactive).
As for `CCOc1ccc(C(=O)c2cn(Cc3ccc(F)cc3)c3ccc(F)cc3c2=O)cc1`, the enhancement was -6.47% (inactive).
To `O=c1[nH]oc(O)c1-c1ncc(C(F)(F)F)cc1Cl` belongs 0.0064% (inactive); to `Cc1nc(N=C(N)N)nc2c(C)cccc12`, 10.2% (inactive); to `Cc1ccc(Nc2c(-c3ccc(N(C)C)cc3)nc3nc[nH]n23)cc1`, 1.88% (inactive).
On to `Cc1cc(-c2ccccc2)n2nc(-c3ccccc3)cc2n1`, for which the enhancement was 33% (active).
To `Cc1cccc(Cn2c(CN3CCC(C(=O)NCc4ccccc4Cl)CC3)cc3ccccc32)c1` belongs -3.11% (inactive).
Next, `CCOc1ccc(N(CC)C(=O)c2cc3c(=O)oc4ccccc4c3s2)cc1`: -1.26% (inactive); `COc1ccc(NC(=O)CC2SC(N3CCCCC3)=NC2=O)cc1OC` (configuration not stated): 1.49% (inactive).
Take `CCOc1cc(-c2nnc(SCC(=O)NC3CCCCC3)nc2-c2ccc(OC)c(OCC)c2)ccc1OC`: the enhancement is -3.44% (inactive).
Take `CCCC(=O)Nc1ccc(NC(=O)c2sc3ccccc3c2Cl)cc1`: the enhancement is -1.06% (inactive).
Consider `COc1cccc(NC(=O)CSC2=Nc3ccccc3C3=NC(CC(=O)NC4CCCCC4)C(=O)N23)c1` (configuration not stated), for which the enhancement was -3.86% (inactive).
To `CC1CC(C)CN(C(=O)CCNC(=O)Cn2cnc3ccccc3c2=O)C1` (configuration not stated) belongs 2.77% (inactive).
To `O=S(=O)(c1ccc(Br)cc1)c1nc(-c2ccccc2)oc1NCc1cccnc1` belongs 31.2% (active); to `COc1ccc(CCNC(=O)CCCn2c(=O)c3ccccc3n(Cc3ccc(F)cc3Cl)c2=O)cc1OC`, 4.63% (inactive).
On to `COc1ccc2c(CNCCc3ccccc3C)c(C(=O)O)n(Cc3ccccc3C)c2c1`, for which the enhancement was -16.3% (inactive).
Next, `COc1cc(NC(=O)c2noc3c2CSc2ccccc2-3)cc(OC)c1OC`: 4.94% (inactive); `CC(=O)c1ccc(N2CCN(c3nc4c(S(=O)(=O)c5ccccc5)nnn4c4ccc(Cl)cc34)CC2)cc1`: 1.21% (inactive).
Next, `COc1ccc(C2CC(=O)Nc3sc(=N)c4c(N)c(C#N)c(N)nc4c32)cc1OC` (configuration not stated): 33.8% (active); `CC(CCCc1ccccc1)NC(=O)c1nn(-c2ccc(Cl)cc2)nc1CO` (configuration not stated): -3.71% (inactive); `CCOc1cc2[nH]c(=O)n(Cc3ccc(C(=O)NCCN(CC)CC)cc3)c(=O)c2cc1OCC`: 6.62% (inactive).
